According to the supplement of paper PMC6853941:
Where a name gives a salt, the structure may show the parent alone.

system: MCF10A; experiment: perturbation Mahalanobis distance of morphological profile vs DMSO controls (Mahalanobis distance (SD units)); higher = stronger morphological change, active = 7 or more; conditions: screen batch: Batch1_Mahalanobis_Distance; 72 h
Procedure: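 MCF10A cells were seeded onto drugs dispensed acoustically into 384-well plates, using one dose per drug chosen from its human peak plasma concentration, and incubated for 72 h at 37 °C. Cells were stained for DNA, tubulin and mitochondria and imaged; 78 CellProfiler features were extracted, plate-normalised and compared with DMSO wells.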

Row | SMILES | perturbation Mahalanobis distance
1 | O=NN(CCCl)C(=O)NCCCl [Carmustine] (0.2 µM) | 2.08 (inactive)
2 | C[C@@](N)(Cc1ccc(O)c(O)c1)C(=O)O [Methyldopa] (118.4 µM) | 3.81 (inactive)
3 | CN1C(CCl)Nc2cc(Cl)c(S(N)(=O)=O)cc2S1(=O)=O (stereo not given) [Methyclothiazide] (0.5 µM) | 2.69 (inactive)
4 | Cc1ccc(NC(=O)c2ccc(CN3CCN(C)CC3)cc2)cc1Nc1nccc(-c2cccnc2)n1 [Imatinib] (14 µM) | 4.06 (inactive)
5 | CCCCN1C[C@H](O)[C@@H](O)[C@H](O)[C@H]1CO [Miglustat] (92.6 µM) | 2.56 (inactive)
6 | COCc1c(C(C)C)nc(C(C)C)c(/C=C/[C@@H](O)C[C@@H](O)CC(=O)O)c1-c1ccc(F)cc1 [Cerivastatin] (0.46 µM) | 13.3 (active)
7 | O=C1C(=O)c2ccccc2C(O)=C1C1CCC(c2ccc(Cl)cc2)CC1 (stereo not given) [Atovaquone] (37.9 µM) | 3.34 (inactive)
8 | Nc1nnc(-c2cccc(Cl)c2Cl)c(N)n1 [Lamotrigine] (54.6 µM) | 2.15 (inactive)
9 | COc1cnc(NS(=O)(=O)c2ccc(N)cc2)nc1 [Sulfameter] (322.8 µM) | 6.64 (inactive)
10 | Nc1ccn([C@H]2CC[C@@H](CO)O2)c(=O)n1 [Zalcitabine] (2.4 µM) | 2.44 (inactive)
11 | CCCc1nn(C)c2c(=O)[nH]c(-c3cc(S(=O)(=O)N4CCN(C)CC4)ccc3OCC)nc12 [Sildenafil] (0.53 µM) | 3.27 (inactive)
12 | COc1cc2nc(N3CCN(C(=O)C4CCCO4)CC3)nc(N)c2cc1OC (stereo not given) [Terazosin] (1 µM) | 2.35 (inactive)
13 | CC[N+](C)(C)Cc1ccccc1Br [Bretylium Tosylate] (84.1 µM) | 2.48 (inactive)
14 | Cc1ccsc1C(=CCCN1CCC[C@@H](C(=O)O)C1)c1sccc1C [Tiagabine] (2.7 µM) | 2.46 (inactive)
15 | OCCN1C[C@H](O)[C@@H](O)[C@H](O)[C@H]1CO [Miglitol] (45.4 µM) | 1.78 (inactive)
16 | CO[C@H]1CC2CC[C@@H](C)[C@@](O)(O2)C(=O)C(=O)N2CCCC[C@H]2C(=O)O[C@H]([C@H](C)C[C@@H]2CC[C@@H](OCCO)[C@H](OC)C2)CC(=O)[C@H](C)/C=C(\C)[C@@H](O)[C@@H](OC)C(=O)[C@H](C)C[C@H](C)/C=C/C=C/C=C/1C [Everolimus] (0.95 µM) | 5.37 (inactive)
17 | CC(=O)/C(C#N)=C(\O)Nc1ccc(C(F)(F)F)cc1 [Teriflunomide (A77 1726)] (66.9 µM) | 4.02 (inactive)
18 | O=C1OCCN1/N=C/c1ccc([N+](=O)[O-])o1 [Furazolidone] (22.2 µM) | 3.46 (inactive)
19 | COc1ccc2c3c1O[C@H]1C[C@@H](O)C=C[C@@]31CCN(C)C2 [Galantamine] (20 µM) | 2.14 (inactive)
20 | Cn1nnc2c(C(N)=O)ncn2c1=O [Temozolomide] (70.6 µM) | 3.51 (inactive)

same assay, conditions: screen batch: Batch2_Mahalanobis_Distance; 72 h

Row | SMILES | perturbation Mahalanobis distance
21 | O=NN(CCCl)C(=O)NCCCl [Carmustine] (0.2 µM) | 2.55 (inactive)
22 | C[C@@](N)(Cc1ccc(O)c(O)c1)C(=O)O [Methyldopa] (118.4 µM) | 3.85 (inactive)
23 | CN1C(CCl)Nc2cc(Cl)c(S(N)(=O)=O)cc2S1(=O)=O (stereo not given) [Methyclothiazide] (0.5 µM) | 2.45 (inactive)
24 | Cc1ccc(NC(=O)c2ccc(CN3CCN(C)CC3)cc2)cc1Nc1nccc(-c2cccnc2)n1 [Imatinib] (14 µM) | 6.84 (inactive)
25 | CCCCN1C[C@H](O)[C@@H](O)[C@H](O)[C@H]1CO [Miglustat] (92.6 µM) | 3.14 (inactive)
26 | COCc1c(C(C)C)nc(C(C)C)c(/C=C/[C@@H](O)C[C@@H](O)CC(=O)O)c1-c1ccc(F)cc1 [Cerivastatin] (0.46 µM) | 13.1 (active)
27 | O=C1C(=O)c2ccccc2C(O)=C1C1CCC(c2ccc(Cl)cc2)CC1 (stereo not given) [Atovaquone] (37.9 µM) | 1.78 (inactive)
28 | Nc1nnc(-c2cccc(Cl)c2Cl)c(N)n1 [Lamotrigine] (54.6 µM) | 2.9 (inactive)
29 | COc1cnc(NS(=O)(=O)c2ccc(N)cc2)nc1 [Sulfameter] (322.8 µM) | 3.67 (inactive)
30 | Nc1ccn([C@H]2CC[C@@H](CO)O2)c(=O)n1 [Zalcitabine] (2.4 µM) | 3.2 (inactive)
31 | CCCc1nn(C)c2c(=O)[nH]c(-c3cc(S(=O)(=O)N4CCN(C)CC4)ccc3OCC)nc12 [Sildenafil] (0.53 µM) | 4.22 (inactive)
32 | COc1cc2nc(N3CCN(C(=O)C4CCCO4)CC3)nc(N)c2cc1OC (stereo not given) [Terazosin] (1 µM) | 2.82 (inactive)
33 | CC[N+](C)(C)Cc1ccccc1Br [Bretylium Tosylate] (84.1 µM) | 2.83 (inactive)
34 | Cc1ccsc1C(=CCCN1CCC[C@@H](C(=O)O)C1)c1sccc1C [Tiagabine] (2.7 µM) | 3.14 (inactive)
35 | OCCN1C[C@H](O)[C@@H](O)[C@H](O)[C@H]1CO [Miglitol] (45.4 µM) | 2.1 (inactive)
36 | CO[C@H]1CC2CC[C@@H](C)[C@@](O)(O2)C(=O)C(=O)N2CCCC[C@H]2C(=O)O[C@H]([C@H](C)C[C@@H]2CC[C@@H](OCCO)[C@H](OC)C2)CC(=O)[C@H](C)/C=C(\C)[C@@H](O)[C@@H](OC)C(=O)[C@H](C)C[C@H](C)/C=C/C=C/C=C/1C [Everolimus] (0.95 µM) | 9.89 (active)
37 | CC(=O)/C(C#N)=C(\O)Nc1ccc(C(F)(F)F)cc1 [Teriflunomide (A77 1726)] (66.9 µM) | 2.47 (inactive)
38 | O=C1OCCN1/N=C/c1ccc([N+](=O)[O-])o1 [Furazolidone] (22.2 µM) | 3.27 (inactive)
39 | COc1ccc2c3c1O[C@H]1C[C@@H](O)C=C[C@@]31CCN(C)C2 [Galantamine] (20 µM) | 2.43 (inactive)
40 | Cn1nnc2c(C(N)=O)ncn2c1=O [Temozolomide] (70.6 µM) | 2.12 (inactive)
